Assay results as given in the supplement of paper PMC11732987, “Enantioselective OTUD7B fragment discovery through chemoproteomics screening and high-throughput optimisation” (Communications Chemistry, 2025).

Columns and labels:
Test in all cases: log2 ratio of Biotin-Ahx-Ub-VS probe labelling (fragment/DMSO); higher = less target engagement (more negative = stronger competition), active = hit call of the paper (q ≤ 0.05, log2 ratio ≤ -1)
Conditions in all cases: compound concentration: 200 uM; treatment time: 3 h
[1] = target: T1, USP42 (UniProt Q9H9J4)
T1 sequence (whole entry): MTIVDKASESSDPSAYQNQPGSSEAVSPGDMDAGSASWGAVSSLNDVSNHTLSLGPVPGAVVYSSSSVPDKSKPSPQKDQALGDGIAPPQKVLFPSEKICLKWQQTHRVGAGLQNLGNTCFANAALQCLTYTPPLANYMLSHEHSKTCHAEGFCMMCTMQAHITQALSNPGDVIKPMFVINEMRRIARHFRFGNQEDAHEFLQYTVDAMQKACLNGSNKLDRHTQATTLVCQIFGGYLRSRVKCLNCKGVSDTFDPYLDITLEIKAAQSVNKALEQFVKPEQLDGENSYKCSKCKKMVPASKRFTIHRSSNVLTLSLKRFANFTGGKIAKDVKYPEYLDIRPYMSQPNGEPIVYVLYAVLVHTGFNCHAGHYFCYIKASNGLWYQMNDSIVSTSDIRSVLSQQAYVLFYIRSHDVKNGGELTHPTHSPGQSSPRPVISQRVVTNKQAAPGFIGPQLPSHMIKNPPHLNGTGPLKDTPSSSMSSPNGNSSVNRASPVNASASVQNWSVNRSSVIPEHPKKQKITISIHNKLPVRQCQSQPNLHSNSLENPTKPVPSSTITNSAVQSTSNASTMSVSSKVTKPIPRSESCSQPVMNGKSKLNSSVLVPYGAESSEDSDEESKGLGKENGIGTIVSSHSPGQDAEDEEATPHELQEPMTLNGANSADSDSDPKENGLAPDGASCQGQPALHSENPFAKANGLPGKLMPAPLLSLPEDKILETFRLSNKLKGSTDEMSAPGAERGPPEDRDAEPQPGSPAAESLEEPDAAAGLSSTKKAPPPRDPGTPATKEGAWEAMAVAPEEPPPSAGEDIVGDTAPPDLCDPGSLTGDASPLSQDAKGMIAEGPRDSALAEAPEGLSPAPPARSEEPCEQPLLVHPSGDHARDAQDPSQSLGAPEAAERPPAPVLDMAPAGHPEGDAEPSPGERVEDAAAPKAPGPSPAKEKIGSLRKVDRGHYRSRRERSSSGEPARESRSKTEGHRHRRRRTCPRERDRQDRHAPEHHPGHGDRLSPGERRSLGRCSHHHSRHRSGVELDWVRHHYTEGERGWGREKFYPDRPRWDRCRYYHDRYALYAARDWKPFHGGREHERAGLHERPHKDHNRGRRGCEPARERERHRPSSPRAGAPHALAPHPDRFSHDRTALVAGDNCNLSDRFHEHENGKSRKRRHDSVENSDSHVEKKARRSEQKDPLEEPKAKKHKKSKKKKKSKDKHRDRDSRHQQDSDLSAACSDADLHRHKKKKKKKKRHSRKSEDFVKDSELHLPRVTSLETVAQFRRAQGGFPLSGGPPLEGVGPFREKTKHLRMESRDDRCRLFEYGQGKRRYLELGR
In short: (§1)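 Values give the average log2 ratio of fragment to vehicle, assessed by unpaired t-test on global-median-normalised Spectronaut label-free quantities. Proteins needed ≥2 unique peptides. HEK293T lysate (495 µg per sample) was treated in triplicate with fragment at 200 µM or vehicle for 3 h and then with Biotin-Ahx-Ub-VS at 0.5 µM final for 1 h. Labelled DUBs were NeutrAvidin-enriched, digested and run by diaPASEF LC-MS/MS.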

[2] = target: USP46 (UniProt P62068)
In short: as §1

[3] = target: T2, USP47 (UniProt Q96K76)
T2 sequence (whole entry): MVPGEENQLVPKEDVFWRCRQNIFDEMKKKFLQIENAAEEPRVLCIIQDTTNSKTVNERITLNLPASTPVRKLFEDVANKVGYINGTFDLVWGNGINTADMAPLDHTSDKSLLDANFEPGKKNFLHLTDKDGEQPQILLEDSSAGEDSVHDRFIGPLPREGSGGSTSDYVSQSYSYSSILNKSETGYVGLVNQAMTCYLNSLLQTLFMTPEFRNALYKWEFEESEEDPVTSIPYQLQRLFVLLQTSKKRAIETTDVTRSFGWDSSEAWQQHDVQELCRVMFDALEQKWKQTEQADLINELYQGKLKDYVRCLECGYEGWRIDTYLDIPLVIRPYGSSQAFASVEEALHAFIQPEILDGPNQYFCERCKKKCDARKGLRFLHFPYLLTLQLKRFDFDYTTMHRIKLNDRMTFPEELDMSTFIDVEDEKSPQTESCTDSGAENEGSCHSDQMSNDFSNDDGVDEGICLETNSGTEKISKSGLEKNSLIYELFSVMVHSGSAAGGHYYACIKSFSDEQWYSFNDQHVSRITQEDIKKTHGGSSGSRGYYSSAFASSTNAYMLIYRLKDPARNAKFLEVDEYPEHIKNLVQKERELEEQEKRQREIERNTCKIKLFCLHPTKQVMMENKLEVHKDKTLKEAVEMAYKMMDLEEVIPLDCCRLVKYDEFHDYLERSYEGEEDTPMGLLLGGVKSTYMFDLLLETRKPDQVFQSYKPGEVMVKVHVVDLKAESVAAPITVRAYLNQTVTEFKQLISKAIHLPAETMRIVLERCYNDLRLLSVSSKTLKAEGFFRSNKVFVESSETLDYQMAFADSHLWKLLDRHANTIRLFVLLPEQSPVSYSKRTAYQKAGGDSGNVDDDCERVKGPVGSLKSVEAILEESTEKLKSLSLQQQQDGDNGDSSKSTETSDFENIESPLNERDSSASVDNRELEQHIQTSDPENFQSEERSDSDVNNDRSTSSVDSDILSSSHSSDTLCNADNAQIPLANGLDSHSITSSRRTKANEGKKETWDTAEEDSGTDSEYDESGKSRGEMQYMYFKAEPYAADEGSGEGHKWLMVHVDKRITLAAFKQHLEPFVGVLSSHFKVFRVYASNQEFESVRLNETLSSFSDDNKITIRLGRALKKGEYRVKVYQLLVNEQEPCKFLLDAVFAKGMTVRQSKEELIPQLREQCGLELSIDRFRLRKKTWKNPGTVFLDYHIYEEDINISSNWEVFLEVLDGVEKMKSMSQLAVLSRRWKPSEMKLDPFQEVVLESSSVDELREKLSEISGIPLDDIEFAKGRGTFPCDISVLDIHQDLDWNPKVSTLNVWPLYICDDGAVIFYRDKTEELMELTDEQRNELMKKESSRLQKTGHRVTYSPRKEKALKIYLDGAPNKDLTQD
In short: as §1

[4] = target: T3, USP48 (UniProt Q86UV5)
T3 sequence (whole entry): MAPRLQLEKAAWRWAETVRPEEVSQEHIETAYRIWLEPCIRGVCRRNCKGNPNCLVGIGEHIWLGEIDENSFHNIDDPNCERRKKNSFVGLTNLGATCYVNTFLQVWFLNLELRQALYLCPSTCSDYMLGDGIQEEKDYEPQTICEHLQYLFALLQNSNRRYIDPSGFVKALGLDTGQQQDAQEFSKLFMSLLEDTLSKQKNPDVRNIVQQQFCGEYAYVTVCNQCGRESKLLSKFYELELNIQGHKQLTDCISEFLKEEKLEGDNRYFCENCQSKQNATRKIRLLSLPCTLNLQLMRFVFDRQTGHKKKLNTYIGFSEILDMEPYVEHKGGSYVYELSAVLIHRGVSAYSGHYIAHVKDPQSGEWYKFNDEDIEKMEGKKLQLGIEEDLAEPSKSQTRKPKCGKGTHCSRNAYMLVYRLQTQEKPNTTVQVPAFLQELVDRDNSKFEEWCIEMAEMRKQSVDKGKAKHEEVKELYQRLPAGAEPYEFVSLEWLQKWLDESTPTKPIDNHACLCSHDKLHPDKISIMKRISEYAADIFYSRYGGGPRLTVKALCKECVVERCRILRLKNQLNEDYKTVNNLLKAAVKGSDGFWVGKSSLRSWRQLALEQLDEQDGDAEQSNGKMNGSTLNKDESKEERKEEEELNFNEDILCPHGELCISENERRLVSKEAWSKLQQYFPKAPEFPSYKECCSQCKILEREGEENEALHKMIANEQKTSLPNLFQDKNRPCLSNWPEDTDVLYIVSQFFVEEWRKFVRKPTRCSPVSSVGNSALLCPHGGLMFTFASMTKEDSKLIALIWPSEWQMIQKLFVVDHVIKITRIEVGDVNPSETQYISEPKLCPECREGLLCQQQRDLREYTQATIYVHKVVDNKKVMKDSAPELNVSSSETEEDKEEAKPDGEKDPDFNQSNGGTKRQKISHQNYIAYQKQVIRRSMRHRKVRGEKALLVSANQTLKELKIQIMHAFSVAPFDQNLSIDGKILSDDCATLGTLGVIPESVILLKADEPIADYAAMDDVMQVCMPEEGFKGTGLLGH
In short: as §1

[5] = target: T4, USP5 (UniProt P45974)
T4 sequence (whole entry): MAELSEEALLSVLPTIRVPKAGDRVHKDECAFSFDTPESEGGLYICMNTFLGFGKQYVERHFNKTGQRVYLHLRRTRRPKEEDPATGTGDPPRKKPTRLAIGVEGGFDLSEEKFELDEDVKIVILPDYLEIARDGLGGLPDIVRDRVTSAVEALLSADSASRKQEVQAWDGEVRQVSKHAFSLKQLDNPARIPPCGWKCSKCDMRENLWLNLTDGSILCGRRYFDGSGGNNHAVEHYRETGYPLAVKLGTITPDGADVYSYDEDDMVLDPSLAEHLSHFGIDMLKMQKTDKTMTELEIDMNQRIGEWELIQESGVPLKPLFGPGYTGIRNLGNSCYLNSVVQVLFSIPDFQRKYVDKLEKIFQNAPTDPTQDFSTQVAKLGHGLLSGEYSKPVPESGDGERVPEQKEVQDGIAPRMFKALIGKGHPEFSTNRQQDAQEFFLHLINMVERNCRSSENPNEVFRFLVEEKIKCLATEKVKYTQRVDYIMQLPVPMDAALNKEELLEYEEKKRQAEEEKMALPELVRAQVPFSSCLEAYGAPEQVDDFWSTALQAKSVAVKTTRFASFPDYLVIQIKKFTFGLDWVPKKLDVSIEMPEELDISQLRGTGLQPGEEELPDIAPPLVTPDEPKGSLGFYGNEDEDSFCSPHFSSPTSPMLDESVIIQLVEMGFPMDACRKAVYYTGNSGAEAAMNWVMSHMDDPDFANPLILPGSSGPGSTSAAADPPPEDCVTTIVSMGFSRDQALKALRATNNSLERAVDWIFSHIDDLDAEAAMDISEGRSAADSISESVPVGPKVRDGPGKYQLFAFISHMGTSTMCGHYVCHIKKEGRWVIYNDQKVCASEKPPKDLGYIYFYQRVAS
In short: as §1

[6] = target: USP54 (UniProt Q70EL1)
In short: as §1

[7] = target: USP7 (UniProt Q93009)
In short: as §1

[8] = target: T5, USP8 (UniProt P40818)
T5 sequence (whole entry): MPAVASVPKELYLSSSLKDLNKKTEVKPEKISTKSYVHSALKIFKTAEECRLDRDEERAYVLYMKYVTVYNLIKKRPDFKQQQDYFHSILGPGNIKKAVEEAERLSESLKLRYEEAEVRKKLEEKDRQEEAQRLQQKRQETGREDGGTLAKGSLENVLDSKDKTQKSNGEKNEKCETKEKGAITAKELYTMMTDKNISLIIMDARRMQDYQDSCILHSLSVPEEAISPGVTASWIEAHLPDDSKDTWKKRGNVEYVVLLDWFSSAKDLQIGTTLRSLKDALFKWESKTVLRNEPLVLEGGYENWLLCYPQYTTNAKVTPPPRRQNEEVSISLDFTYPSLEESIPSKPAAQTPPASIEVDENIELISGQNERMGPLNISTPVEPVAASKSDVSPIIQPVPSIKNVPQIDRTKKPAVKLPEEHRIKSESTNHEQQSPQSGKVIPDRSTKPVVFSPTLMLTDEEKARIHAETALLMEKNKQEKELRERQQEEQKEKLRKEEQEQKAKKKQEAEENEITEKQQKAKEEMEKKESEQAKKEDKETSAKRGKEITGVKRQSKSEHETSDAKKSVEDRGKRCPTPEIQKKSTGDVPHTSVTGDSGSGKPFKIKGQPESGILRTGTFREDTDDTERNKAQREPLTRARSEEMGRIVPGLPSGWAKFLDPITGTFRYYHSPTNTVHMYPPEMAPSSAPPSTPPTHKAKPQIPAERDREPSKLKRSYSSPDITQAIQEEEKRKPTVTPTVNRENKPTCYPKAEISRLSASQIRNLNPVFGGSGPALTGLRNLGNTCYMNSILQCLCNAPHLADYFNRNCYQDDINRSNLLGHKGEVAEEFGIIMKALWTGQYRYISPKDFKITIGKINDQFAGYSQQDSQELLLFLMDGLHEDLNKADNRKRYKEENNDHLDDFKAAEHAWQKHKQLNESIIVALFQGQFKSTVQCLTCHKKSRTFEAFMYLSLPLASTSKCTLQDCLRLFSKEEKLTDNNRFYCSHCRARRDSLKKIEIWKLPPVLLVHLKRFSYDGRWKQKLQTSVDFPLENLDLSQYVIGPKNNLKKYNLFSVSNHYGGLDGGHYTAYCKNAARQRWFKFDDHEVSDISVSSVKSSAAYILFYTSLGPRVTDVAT
In short: as §1

[9] = target: USP9X (UniProt Q93008)
In short: as §1

[10] = target: UniProt O00487
In short: as §1

Measured: log2 ratio of Biotin-Ahx-Ub-VS probe labelling

Chain of USP54 (Q70EL1 whole entry): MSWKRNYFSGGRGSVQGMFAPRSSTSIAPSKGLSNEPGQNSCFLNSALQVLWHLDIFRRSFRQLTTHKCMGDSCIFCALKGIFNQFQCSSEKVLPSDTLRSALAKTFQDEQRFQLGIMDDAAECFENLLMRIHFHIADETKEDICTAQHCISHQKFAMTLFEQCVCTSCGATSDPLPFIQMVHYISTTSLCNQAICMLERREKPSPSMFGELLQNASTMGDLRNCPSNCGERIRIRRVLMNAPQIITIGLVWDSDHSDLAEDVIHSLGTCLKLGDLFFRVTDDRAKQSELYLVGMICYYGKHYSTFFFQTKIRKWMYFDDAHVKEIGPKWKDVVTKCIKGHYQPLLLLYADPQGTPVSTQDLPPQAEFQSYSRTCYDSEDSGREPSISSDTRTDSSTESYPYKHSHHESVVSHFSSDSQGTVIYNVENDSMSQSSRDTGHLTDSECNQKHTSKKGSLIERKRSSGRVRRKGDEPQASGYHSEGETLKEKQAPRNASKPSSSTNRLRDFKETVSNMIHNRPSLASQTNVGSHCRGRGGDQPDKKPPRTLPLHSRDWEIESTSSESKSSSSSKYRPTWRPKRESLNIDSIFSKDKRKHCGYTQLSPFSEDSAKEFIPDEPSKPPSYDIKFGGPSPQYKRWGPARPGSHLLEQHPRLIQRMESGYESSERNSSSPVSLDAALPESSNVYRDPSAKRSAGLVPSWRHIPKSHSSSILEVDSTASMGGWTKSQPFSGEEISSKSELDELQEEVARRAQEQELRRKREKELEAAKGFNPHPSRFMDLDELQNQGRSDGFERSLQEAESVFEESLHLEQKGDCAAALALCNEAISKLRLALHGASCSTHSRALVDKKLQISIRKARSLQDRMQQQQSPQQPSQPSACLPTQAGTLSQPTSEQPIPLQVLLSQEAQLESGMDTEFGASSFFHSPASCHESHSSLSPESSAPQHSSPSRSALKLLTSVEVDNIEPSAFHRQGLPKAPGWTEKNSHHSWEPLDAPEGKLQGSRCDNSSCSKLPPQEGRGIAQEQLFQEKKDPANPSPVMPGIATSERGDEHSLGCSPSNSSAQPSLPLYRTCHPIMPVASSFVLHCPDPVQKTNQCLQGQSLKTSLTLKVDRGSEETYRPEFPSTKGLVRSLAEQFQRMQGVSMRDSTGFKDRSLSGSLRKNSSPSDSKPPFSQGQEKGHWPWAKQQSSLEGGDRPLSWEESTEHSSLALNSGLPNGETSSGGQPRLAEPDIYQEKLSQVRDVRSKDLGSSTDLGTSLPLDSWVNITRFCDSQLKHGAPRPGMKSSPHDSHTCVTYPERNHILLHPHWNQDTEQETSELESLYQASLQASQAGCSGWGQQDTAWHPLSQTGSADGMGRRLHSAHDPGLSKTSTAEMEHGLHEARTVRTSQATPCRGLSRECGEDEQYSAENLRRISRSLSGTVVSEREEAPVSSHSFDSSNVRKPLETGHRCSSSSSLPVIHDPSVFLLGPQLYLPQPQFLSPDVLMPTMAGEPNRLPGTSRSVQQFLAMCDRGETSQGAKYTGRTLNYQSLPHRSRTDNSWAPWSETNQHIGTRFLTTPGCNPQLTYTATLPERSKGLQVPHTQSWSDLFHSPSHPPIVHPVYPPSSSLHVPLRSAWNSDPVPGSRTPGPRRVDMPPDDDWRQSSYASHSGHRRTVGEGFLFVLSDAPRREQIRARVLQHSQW
Chain of USP9X (Q93008 whole entry): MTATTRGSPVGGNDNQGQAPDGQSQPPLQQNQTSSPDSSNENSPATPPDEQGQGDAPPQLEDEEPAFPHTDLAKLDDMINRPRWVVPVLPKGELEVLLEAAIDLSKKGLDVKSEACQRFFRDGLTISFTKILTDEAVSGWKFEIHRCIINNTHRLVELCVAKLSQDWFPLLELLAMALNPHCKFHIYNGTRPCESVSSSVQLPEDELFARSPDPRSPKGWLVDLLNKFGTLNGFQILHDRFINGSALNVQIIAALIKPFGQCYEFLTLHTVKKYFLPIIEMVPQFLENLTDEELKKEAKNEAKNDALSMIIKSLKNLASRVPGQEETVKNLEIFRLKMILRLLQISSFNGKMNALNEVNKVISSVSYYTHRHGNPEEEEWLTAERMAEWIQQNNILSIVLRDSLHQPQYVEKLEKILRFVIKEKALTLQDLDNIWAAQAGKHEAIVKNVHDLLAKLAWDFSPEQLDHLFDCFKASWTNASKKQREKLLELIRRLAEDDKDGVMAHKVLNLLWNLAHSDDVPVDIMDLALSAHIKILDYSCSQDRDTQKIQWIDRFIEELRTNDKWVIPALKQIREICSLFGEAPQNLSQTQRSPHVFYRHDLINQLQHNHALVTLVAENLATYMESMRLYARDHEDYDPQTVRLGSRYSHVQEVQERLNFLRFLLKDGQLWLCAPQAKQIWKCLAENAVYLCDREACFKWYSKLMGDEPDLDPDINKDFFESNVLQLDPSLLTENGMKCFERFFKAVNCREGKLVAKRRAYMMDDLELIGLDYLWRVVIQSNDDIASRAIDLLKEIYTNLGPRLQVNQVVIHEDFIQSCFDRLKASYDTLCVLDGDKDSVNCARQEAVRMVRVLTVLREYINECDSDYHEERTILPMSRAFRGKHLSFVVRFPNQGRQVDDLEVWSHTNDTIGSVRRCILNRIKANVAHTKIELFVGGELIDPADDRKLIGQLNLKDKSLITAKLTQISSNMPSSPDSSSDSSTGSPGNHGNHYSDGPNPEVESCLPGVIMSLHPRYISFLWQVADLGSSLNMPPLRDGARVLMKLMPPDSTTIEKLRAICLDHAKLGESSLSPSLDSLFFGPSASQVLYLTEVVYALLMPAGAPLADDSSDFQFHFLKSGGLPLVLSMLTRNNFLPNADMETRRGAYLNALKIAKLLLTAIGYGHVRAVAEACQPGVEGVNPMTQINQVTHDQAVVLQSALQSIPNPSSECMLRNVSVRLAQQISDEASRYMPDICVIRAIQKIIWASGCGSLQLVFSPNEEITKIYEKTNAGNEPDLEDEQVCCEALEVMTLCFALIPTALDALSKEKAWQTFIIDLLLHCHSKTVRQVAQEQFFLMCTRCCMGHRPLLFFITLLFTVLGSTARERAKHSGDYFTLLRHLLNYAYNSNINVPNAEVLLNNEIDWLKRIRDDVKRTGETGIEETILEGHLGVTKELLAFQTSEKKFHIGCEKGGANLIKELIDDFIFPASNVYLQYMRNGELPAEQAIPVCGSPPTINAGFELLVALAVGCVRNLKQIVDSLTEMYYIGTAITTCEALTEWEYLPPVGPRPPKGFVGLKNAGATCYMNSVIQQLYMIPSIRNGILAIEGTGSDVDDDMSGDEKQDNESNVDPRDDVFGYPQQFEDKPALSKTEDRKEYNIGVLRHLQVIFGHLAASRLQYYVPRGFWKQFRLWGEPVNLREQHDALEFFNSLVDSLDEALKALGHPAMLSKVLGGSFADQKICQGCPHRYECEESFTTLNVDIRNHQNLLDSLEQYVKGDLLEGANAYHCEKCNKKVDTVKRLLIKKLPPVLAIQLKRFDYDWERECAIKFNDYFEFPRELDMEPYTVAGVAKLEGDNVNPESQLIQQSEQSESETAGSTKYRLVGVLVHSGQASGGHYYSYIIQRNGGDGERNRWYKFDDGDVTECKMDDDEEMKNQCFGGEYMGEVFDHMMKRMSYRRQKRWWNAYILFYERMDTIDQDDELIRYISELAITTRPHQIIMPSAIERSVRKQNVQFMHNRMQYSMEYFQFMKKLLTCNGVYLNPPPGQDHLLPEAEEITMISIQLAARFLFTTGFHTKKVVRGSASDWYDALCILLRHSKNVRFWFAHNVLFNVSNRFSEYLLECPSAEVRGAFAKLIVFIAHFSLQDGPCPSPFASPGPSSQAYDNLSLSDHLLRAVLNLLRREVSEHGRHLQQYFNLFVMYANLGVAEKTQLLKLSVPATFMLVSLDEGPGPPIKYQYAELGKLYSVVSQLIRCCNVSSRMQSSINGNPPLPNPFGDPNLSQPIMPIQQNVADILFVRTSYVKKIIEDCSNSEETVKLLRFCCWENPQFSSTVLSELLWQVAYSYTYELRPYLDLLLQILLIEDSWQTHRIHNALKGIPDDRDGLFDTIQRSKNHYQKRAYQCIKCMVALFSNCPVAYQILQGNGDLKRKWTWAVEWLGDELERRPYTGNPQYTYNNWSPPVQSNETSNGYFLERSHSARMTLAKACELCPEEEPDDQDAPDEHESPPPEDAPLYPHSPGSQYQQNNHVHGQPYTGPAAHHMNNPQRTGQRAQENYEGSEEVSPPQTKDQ
Chain of USP46 (P62068 whole entry): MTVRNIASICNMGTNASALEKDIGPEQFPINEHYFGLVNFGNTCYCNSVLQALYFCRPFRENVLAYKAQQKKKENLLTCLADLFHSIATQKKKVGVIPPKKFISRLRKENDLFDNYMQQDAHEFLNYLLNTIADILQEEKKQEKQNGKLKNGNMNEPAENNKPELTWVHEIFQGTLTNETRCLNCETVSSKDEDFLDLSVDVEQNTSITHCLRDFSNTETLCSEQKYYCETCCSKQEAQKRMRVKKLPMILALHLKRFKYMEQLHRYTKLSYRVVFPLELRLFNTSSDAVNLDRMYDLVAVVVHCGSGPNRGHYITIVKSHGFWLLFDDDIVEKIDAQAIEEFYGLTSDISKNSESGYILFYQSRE
Chain of UniProt O00487 (O00487 whole entry): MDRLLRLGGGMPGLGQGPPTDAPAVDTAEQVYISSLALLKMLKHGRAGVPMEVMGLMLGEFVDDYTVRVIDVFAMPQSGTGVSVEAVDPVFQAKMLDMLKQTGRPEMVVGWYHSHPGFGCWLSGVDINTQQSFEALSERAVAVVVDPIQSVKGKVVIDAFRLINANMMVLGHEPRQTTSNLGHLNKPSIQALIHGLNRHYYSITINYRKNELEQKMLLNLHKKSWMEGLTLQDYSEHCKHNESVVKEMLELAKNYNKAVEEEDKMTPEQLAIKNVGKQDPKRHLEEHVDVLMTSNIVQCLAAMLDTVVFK

Cc1n[nH]c(=O)c2c(NC(=O)CCl)oc(C)c12
inactive: [1] 0.339 | [2] -0.0434 | [3] 0.166 | [4] -0.0393 | [5] -0.00864 | [6] -0.153 | [7] -0.0198 | [8] -0.29 | [9] -0.056 | [10] -0.0655

CC(NC(=O)CCl)c1cccc2ccccc12 (stereo not given)
inactive: [1] -0.241 | [2] 0.159 | [3] -0.308 | [4] -0.368 | [5] 0.225 | [6] 0.115 | [7] -0.339 | [8] -0.651 | [9] -0.285 | [10] -0.0949

O=C(CCl)NCCC1COCCO1 (stereo not given)
inactive: [1] 0.357 | [2] -0.000444 | [3] -0.101 | [4] -0.171 | [5] -0.0923 | [6] 0.157 | [7] -0.157 | [8] -0.26 | [9] -0.131 | [10] -0.1

C/C(=C\CNC(=O)CCl)c1cnn(C)c1.Cl
inactive: [1] 0.377 | [2] -0.21 | [3] -0.51 | [4] -0.224 | [5] -0.543 | [6] -0.0188 | [7] -0.224 | [8] 0.115 | [9] -0.138 | [10] -0.0232
